In all, about 2,700 compounds went through this assay and about 160 (5.9%) showed an effect of 50% or more. The entries come from a sample that favours strong results as a whole.
Biological target: Nonstructural protein 3 (Zika virus) (UniProt A0A024AXB9)
[1] = PRVABC59, Concentration 15.0 uM, Number of replicates 1.0
[2] = PRVABC59, Concentration 50.0 uM, Number of replicates 1.0

Sequence of Nonstructural protein 3 (Zika virus) (A0A024AXB9 as listed by the source): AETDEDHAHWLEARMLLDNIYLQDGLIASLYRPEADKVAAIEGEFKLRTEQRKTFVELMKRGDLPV

**Q.** `O=C(NCCNC(=O)c1cc(Cl)ccc1NS(=O)(=O)c1ccc(Oc2ccccc2Cl)cc1)c1ccccc1Cl` was tested. Which inhibition [1] did it give?
**A.** 25%

**Q.** `NC(=O)[C@H](Cc1ccc(O)cc1)NC(=O)C1CCN(c2ccc(C=O)cc2)CC1` was tested. Which inhibition [2] did it give?
**A.** 27%

**Q.** `O=C(c1cc(Cl)ccc1NS(=O)(=O)c1ccc(Oc2ccccc2Cl)cc1)N1CCC(n2c(=O)[nH]c3ccccc32)CC1` was tested. Which inhibition [1] did it give?
**A.** 15.6%

**Q.** How did the inhibition (PRVABC59, Concentration 49.5 uM, Number of replicates 2.0, Standard deviation 3.0522593855592395 %) turn out when `CC(C)(CO)NC(=O)c1cc(Cl)cc(NC(=O)Cc2cccc(N3CCOCC3)c2)c1` was run?
**A.** -2.52%

**Q.** And the inhibition (PRVABC59, Concentration 99.01 uM, Number of replicates 2.0, Standard deviation 3.368926317951112 %)?
**A.** -0.793%

**Q.** And the inhibition (PRVABC59, Concentration 198.0 uM, Number of replicates 2.0, Standard deviation 2.506775358140388 %)?
**A.** 0.389%

**Q.** How did the inhibition [1] turn out when `O=C(c1cc(Cl)ccc1NS(=O)(=O)c1ccc(Oc2ccccc2Cl)cc1)N1CCC[C@H](C(F)(F)F)C1` was run?
**A.** 20.5%

**Q.** With `CN(Cc1cccc2ccccc12)C(=O)c1cc(Cl)ccc1NS(=O)(=O)c1ccc(Oc2ccccc2Cl)cc1` as the compound, how does the inhibition [1] read?
**A.** 19.1%

**Q.** What does the source list for `O=C(NCCc1c[nH]cn1)[C@@]1(c2ccc(F)cc2)CCCNC1`?
**A.** inhibition (PRVABC59, Concentration 50.0 uM, Number of replicates 2.0, Standard deviation 1.8533531884648646 %): 1.12%; inhibition (PRVABC59, Concentration 100.0 uM, Number of replicates 2.0, Standard deviation 1.243259032729753 %): 2.94%; inhibition (PRVABC59, Concentration 200.0 uM, Number of replicates 2.0, Standard deviation 0.45116199355607794 %): 1.26%

**Q.** With `O=C(Nc1ccc(I)cc1)c1cc(Cl)ccc1NS(=O)(=O)c1ccc(Oc2ccccc2Cl)cc1` as the compound, how does the inhibition [1] read?
**A.** 58.1%

**Q.** How did the inhibition [1] turn out when `O=C(CNC(=O)c1cc(Cl)ccc1NS(=O)(=O)c1ccc(Oc2ccccc2Cl)cc1)c1ccc(O)cc1` was run?
**A.** 52.2%

**Q.** For `O=C(CNC(=O)c1cc(Cl)ccc1NS(=O)(=O)c1ccc(Oc2ccccc2Cl)cc1)c1ccccc1F`, which inhibition [1] is on record?
**A.** 40.7%

**Q.** With `Cc1cc(Br)cc(NC(=O)c2cc(Cl)ccc2NS(=O)(=O)c2ccc(Oc3ccccc3Cl)cc2)c1` as the compound, how does the inhibition [1] read?
**A.** 53.6%

**Q.** How did the inhibition [1] turn out when `O=C(Nc1cccc(I)c1)c1cc(Cl)ccc1NS(=O)(=O)c1ccc(Oc2ccccc2Cl)cc1` was run?
**A.** 48.1%

**Q.** Which inhibition [1] does the source give for `O=C(Nc1ccc2c(c1)OCCO2)c1cc(Cl)ccc1NS(=O)(=O)c1ccc(Oc2ccccc2Cl)cc1` here?
**A.** 63.8%

**Q.** For `O=C(Nc1ccc2c(c1)OC(F)(F)O2)c1cc(Cl)ccc1NS(=O)(=O)c1ccc(Oc2ccccc2Cl)cc1`, which inhibition [1] is on record?
**A.** 50%

**Q.** With `O=C(Nc1ccc(I)c(F)c1)c1cc(Cl)ccc1NS(=O)(=O)c1ccc(Oc2ccccc2Cl)cc1` as the compound, how does the inhibition [1] read?
**A.** 37.6%

**Q.** How did the inhibition [1] turn out when `O=C(NCc1ccc2c(c1)OCCO2)c1cc(Cl)ccc1NS(=O)(=O)c1ccc(Oc2ccccc2Cl)cc1` was run?
**A.** 24.8%

**Q.** Which inhibition [1] does the source give for `O=C(Nc1cccc(Br)c1)c1cc(Cl)ccc1NS(=O)(=O)c1ccc(Oc2ccccc2Cl)cc1` here?
**A.** 43.8%

**Q.** For `O=C(CNC(=O)c1cc(Cl)ccc1NS(=O)(=O)c1ccc(Oc2ccccc2Cl)cc1)c1ccc([N+](=O)[O-])cc1`, which inhibition [1] is on record?
**A.** 33%

**Q.** For `Cc1cc(NC(=O)c2cc(Cl)ccc2NS(=O)(=O)c2ccc(Oc3ccccc3Cl)cc2)cc(C)c1Br`, which inhibition [1] is on record?
**A.** 27.6%

**Q.** Which inhibition (PRVABC59, Concentration 49.95 uM, Number of replicates 2.0, Standard deviation 1.761368724187627 %) does the source give for `Cc1cc(CO)c2cccc(Nc3cc(O)[nH]n3)c2n1` here?
**A.** 18.3%

**Q.** What about the inhibition (PRVABC59, Concentration 99.9 uM, Number of replicates 2.0, Standard deviation 1.139118047569397 %) of the same compound?
**A.** 23.8%

**Q.** Which results are given for `Cn1cc(CNC(=O)c2ccccc2-c2cccnc2)cn1`?
**A.** inhibition (PRVABC59, Concentration 49.5 uM, Number of replicates 2.0, Standard deviation 0.5877340250731194 %): 0.299%; inhibition (PRVABC59, Concentration 99.01 uM, Number of replicates 2.0, Standard deviation 0.42986369479040104 %): -0.679%; inhibition (PRVABC59, Concentration 198.0 uM, Number of replicates 2.0, Standard deviation 0.566811449656849 %): -0.69%

**Q.** With `O=Cc1ccc(N2CCC(C(=O)N[C@H](CO)[C@H](O)c3ccc([N+](=O)[O-])cc3)CC2)cc1` as the compound, how does the inhibition [2] read?
**A.** 25.6%

**Q.** With `N#Cc1ccc(Cl)c(NC(=O)C2CCN(c3ccc(C=O)cc3)CC2)c1` as the compound, how does the inhibition [2] read?
**A.** 23.1%

**Q.** Which inhibition (PRVABC59, Concentration 10.0 uM, Number of replicates 1.0) does the source give for `O=Cc1ccc(N2CCC(C(=O)NCc3ccccc3-n3cccn3)CC2)cc1` here?
**A.** 21.4%

**Q.** `N=C(N)NC[C@@H]1CCCN(C(=O)[C@H](Cc2ccc(CN)cc2)NC(=O)c2ccccc2)C1` was tested. Which inhibition (PRVABC59, Concentration 49.5 uM, Number of replicates 2.0, Standard deviation 0.6960698702606968 %) did it give?
**A.** 2.68%

**Q.** And the inhibition (PRVABC59, Concentration 99.01 uM, Number of replicates 2.0, Standard deviation 1.1872902095434084 %)?
**A.** 12.8%

**Q.** What about the inhibition (PRVABC59, Concentration 198.0 uM, Number of replicates 2.0, Standard deviation 0.3804343133987339 %) of the same compound?
**A.** 26.8%

**Q.** Which inhibition [1] does the source give for `CN(C)CCN(Cc1ccccc1)C(=O)c1cc(Cl)ccc1NS(=O)(=O)c1ccc(Oc2ccccc2Cl)cc1` here?
**A.** 15.1%

**Q.** Which inhibition [2] does the source give for `Cc1ccc2ccccc2c1NC(=O)C1CCN(c2ccc(C=O)cc2)CC1` here?
**A.** 19.8%

**Q.** Which results are given for `CN(C)c1ccc(C(=O)Nc2cc(Cl)cc(C(=O)NC(C)(C)CO)c2)nc1`?
**A.** inhibition (PRVABC59, Concentration 49.5 uM, Number of replicates 2.0, Standard deviation 3.9613998246279105 %): -1.53%; inhibition (PRVABC59, Concentration 99.01 uM, Number of replicates 2.0, Standard deviation 2.7948399639930708 %): 0.849%

**Q.** `Cc1cc(CO)c2cccc(NC(=O)c3cccc(Cn4cncn4)c3)c2n1` was tested. Which inhibition (PRVABC59, Concentration 49.95 uM, Number of replicates 2.0, Standard deviation 2.574308180740061 %) did it give?
**A.** -0.138%

**Q.** And the inhibition (PRVABC59, Concentration 99.9 uM, Number of replicates 2.0, Standard deviation 1.9018768762288814 %)?
**A.** 11.1%

**Q.** For `Cc1cnccc1NC(=O)c1ccccc1-c1nc(C(C)C)no1`, which inhibition (PRVABC59, Concentration 49.5 uM, Number of replicates 2.0, Standard deviation 0.2610834999883118 %) is on record?
**A.** -0.098%

**Q.** And the inhibition (PRVABC59, Concentration 99.01 uM, Number of replicates 2.0, Standard deviation 1.3020487023400833 %)?
**A.** -0.148%

**Q.** And the inhibition (PRVABC59, Concentration 198.0 uM, Number of replicates 2.0, Standard deviation 1.8545350914642316 %)?
**A.** 0.672%

**Q.** Which inhibition [1] does the source give for `O=C(c1cc(Cl)ccc1NS(=O)(=O)c1ccc(Oc2ccccc2Cl)cc1)N1CCN(c2ccc(Br)cn2)CC1` here?
**A.** 18.6%

**Q.** With `O=C(NCCc1ccc(Cl)cc1Cl)c1cc(Cl)ccc1NS(=O)(=O)c1ccc(Oc2ccccc2Cl)cc1` as the compound, how does the inhibition [1] read?
**A.** 27.1%

**Q.** Which inhibition [2] does the source give for `CN1CCN(C(=O)C2CCN(C(=O)C3CCN(c4ccc(C=O)cc4)CC3)CC2)CC1` here?
**A.** 21.1%

**Q.** Which inhibition [2] does the source give for `O=Cc1ccc(N2CCC(C(=O)N3CCC(N4CCCC4=O)CC3)CC2)cc1` here?
**A.** 23.2%

**Q.** With `O=C(Nc1ccc([N+](=O)[O-])cc1)c1cc(Cl)ccc1NS(=O)(=O)c1ccc(Oc2ccccc2Cl)cc1` as the compound, how does the inhibition [1] read?
**A.** 29.8%

**Q.** How did the inhibition [1] turn out when `O=C(Nc1cc(Cl)cc([N+](=O)[O-])c1O)c1cc(Cl)ccc1NS(=O)(=O)c1ccc(Oc2ccccc2Cl)cc1` was run?
**A.** 92.4%

**Q.** `CCCOc1ccc(NC(=O)c2cc(Cl)ccc2NS(=O)(=O)c2ccc(Oc3ccccc3Cl)cc2)cc1` was tested. Which inhibition [1] did it give?
**A.** 43.9%

**Q.** For `O=C(Nc1ccccc1)c1cc(Cl)ccc1NS(=O)(=O)c1ccc(Oc2ccccc2Cl)cc1`, which inhibition [1] is on record?
**A.** 54.2%

**Q.** `O=C(Nc1ccc([N+](=O)[O-])c2ccccc12)c1cc(Cl)ccc1NS(=O)(=O)c1ccc(Oc2ccccc2Cl)cc1` was tested. Which inhibition [1] did it give?
**A.** 22.7%

**Q.** With `O=C(Nc1cc(Cl)ccc1Br)c1cc(Cl)ccc1NS(=O)(=O)c1ccc(Oc2ccccc2Cl)cc1` as the compound, how does the inhibition [1] read?
**A.** 24.1%

**Q.** For `O=C(Nc1ccc2ccccc2c1O)c1cc(Cl)ccc1NS(=O)(=O)c1ccc(Oc2ccccc2Cl)cc1`, which inhibition [1] is on record?
**A.** 14%

**Q.** `O=C(Nc1ccc(Oc2ccccc2Cl)cc1)c1cc(Cl)ccc1NS(=O)(=O)c1ccc(Oc2ccccc2Cl)cc1` was tested. Which inhibition [1] did it give?
**A.** 19.7%

**Q.** Which inhibition [1] does the source give for `CC(=O)Nc1ccc(NC(=O)c2cc(Cl)ccc2NS(=O)(=O)c2ccc(Oc3ccccc3Cl)cc2)cc1` here?
**A.** 63.1%

**Q.** For `O=C(Nc1ccc(O)cc1[N+](=O)[O-])c1cc(Cl)ccc1NS(=O)(=O)c1ccc(Oc2ccccc2Cl)cc1`, which inhibition [1] is on record?
**A.** 32.2%

**Q.** `O=C(Nc1ccc(Oc2ccc(Cl)cc2)cc1)c1cc(Cl)ccc1NS(=O)(=O)c1ccc(Oc2ccccc2Cl)cc1` was tested. Which inhibition [1] did it give?
**A.** 14.2%

**Q.** How did the inhibition [1] turn out when `O=C(Nc1cc(Cl)cc(Cl)c1O)c1cc(Cl)ccc1NS(=O)(=O)c1ccc(Oc2ccccc2Cl)cc1` was run?
**A.** 74.3%

**Q.** How did the inhibition [1] turn out when `CCOc1ccccc1CCNC(=O)c1cc(Cl)ccc1NS(=O)(=O)c1ccc(Oc2ccccc2Cl)cc1` was run?
**A.** 9.83%

**Q.** Which inhibition (PRVABC59, Concentration 49.5 uM, Number of replicates 2.0, Standard deviation 2.3657282322003765 %) does the source give for `CNC(=O)c1cc(Cl)ccc1NS(=O)(=O)c1ccc2[nH]cnc2c1` here?
**A.** -9.41%

**Q.** For `Cc1cc(CO)c2cccc(Nc3cc(C)on3)c2n1`, which inhibition (PRVABC59, Concentration 49.95 uM, Number of replicates 2.0, Standard deviation 0.1664787029188791 %) is on record?
**A.** -8.71%

Reference: ChEMBL document CHEMBL5606458, “ASAP - ZIKV NS2B-NS3 protease fluorescence single point” (2024)
